The panel holds about 83,000 compounds, 20% with a hit somewhere; the sample as a whole holds those more often.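 Cells were grown in 96-well plates and exposed to the test compound at a single concentration for 48 hours; results are reported as percent growth, with values below 10 considered active.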 A number with no mark means an inactive call. Calls of active or inactive are those of the source.
Tested on: HL-60(TB) leukemia
Assay: NCI-60 one-dose screen, 48 h (100 = growth as untreated, 0 = no growth, -100 = all killed)
Conditions: 10 µM unless noted

With `O=C(NC1CCNCC1)c1[nH]ncc1NC(=O)c1c(Cl)cccc1Cl` the growth was -31.8% (active).
In the case of `CC(C)(C)c1cc(C[P+](c2ccccc2)(c2ccccc2)c2ccccc2)cc(C(C)(C)C)c1O`, the growth is reported as -45.3% (active).
With `O=C1/C(=C/c2ccccc2)CN(C(=O)C(Cl)Cl)C/C1=C\c1ccccc1` the growth was -15.3% (active).
For `CC1CCc2c(C(=O)Nc3ncc(Cc4cccc([N+](=O)[O-])c4)s3)csc2C1` (stereo not given), the growth was -26.3% (active).
For `O=C(NC1CCCCC1)OCc1c(COC(=O)NC2CCCCC2)c(-c2ccc(Cl)c(Cl)c2)n2c1CCC2`, the growth was -35.6% (active).
In the case of `COc1ccccc1NC(=O)c1cc2cc(Br)ccc2cc1O`, the growth is reported as -33.7% (active).
With `CN1CCN(C(=O)[C@@]2(C)CC[C@]3(C)CC[C@]4(C)C(=CC[C@@H]5[C@@]6(C)CC[C@H](OC(=O)c7cccnc7)C(C)(C)[C@@H]6CC[C@]54C)[C@@H]3C2)CC1` the growth was -49.1% (active).
In the case of `CCSc1sc(-c2ccc(C)cc2)nc1[P+](c1ccccc1)(c1ccccc1)c1ccccc1`, the growth is reported as -47% (active).
With `O=[N+]([O-])c1ccc(-c2cc(-c3ccc(Nc4nc(Nc5ccc(Cl)cc5)nc(Nc5ccc(Cl)cc5)n4)cc3)no2)cc1` the growth was -63% (active).
In the case of `COc1ccc(-c2cn[nH]c2-c2cc(OC)c3c(c2)OCO3)cc1`, the growth is reported as -29% (active).

Going from `COc1ccc(-c2csc(NC(=O)c3cc(OC)c(OC)c(OC)c3)n2)cc1` to `COc1cc(C(=O)n2nc(N)c3c(C)cc(C)nc32)cc(OC)c1OC`, the growth falls from 102% to 21.6%.

First: COc1cc(C2CC(c3c(C)[n+]([O-])c4ccccc4[n+]3[O-])=NN2)cc(OC)c1OC (stereo not given)
Second: COc1cc(CN(c2ccc(Cl)cc2)C2OC(=O)c3ccccc32)cc(OC)c1OC (stereo not given)
The growth of the first is higher: 97.8% for the first, 21.7% for the second.

First: O=C(CN1CCN(c2cc3c(cc2F)c(=O)c(C(=O)O)cn3C2CC2)CC1)Nc1cc(=O)[nH]c(=O)[nH]1
Second: O=C(Nc1ccccc1CNc1nc(Nc2ccc(OCCN3CCCC3)cc2)ncc1Cl)NC1CCCCC1
The growth of the first is higher: 103% for the first, 99.9% for the second.

Going from `CN(C)c1ccc(C(=O)OCCCCCCl)cc1` to `CCOc1ccc(C(=O)NCC(C)C)cc1`, the growth rises from 76% to 94.9%.

Compared with `CCOC(=O)Cn1c(=O)c2c(c3ccccc3n2C)n2nnc(-c3ccccc3)c12`, `O=C(Cn1ccnc1)NC(c1ccccc1)c1ccccc1` is lower in growth: 109% for the first, 96.7% for the second.

First: COc1ccc2cc(C(C)C(=O)Nc3ccc(S(=O)(=O)Nc4cc(C)on4)cc3)ccc2c1 (stereo not given)
Second: COc1ccc(Nc2ncnc3c2c(SC)nn3-c2ccccc2)cc1
The growth of the first is higher: 143% for the first, 90.5% for the second.

Going from `S=C1SCC(c2ccccc2)S1` (stereo not given) to `O=c1nc(NO)[nH]c(=O)n1Cc1ccccc1`, the growth falls from 108% to 105%.

Going from `COC1=CC(=O)C(OC)=C(O)C1=O` to `Cc1c(O)nc(N)[nH]c1=O`, the growth rises from 107% to 137%.

Going from `CCCOC(=O)Nc1nc2ccc(SCC)cc2s1` to `O=C(Nc1ncc(Cc2cccc(C(F)(F)F)c2)s1)c1ccc(-n2cnnn2)cc1`, the growth falls from 76.4% to 70.8%.

Going from `O=C1NCN(c2ccccc2)C12CCN(CCCC(c1ccc(F)cc1)c1ccc(F)cc1)CC2` to `CNCCCC12CCC(c3ccccc31)c1ccccc12`, the growth rises from 32.6% to 71%.

Going from `COc1ccc(-c2nc3ncccn3c2-c2nnc(-c3ccsc3C)o2)cc1` to `Cc1nc(Nc2ccc(N)cc2)c2ccccc2n1`, the growth falls from 92.5% to 62%.

First: CN1CCN(CCCCCN=c2cc3c(=O)n(CCCCCN4CCN(C)CC4)c(=O)c4c(NCCCCCN5CCN(C)CC5)cc5c(O)n(CCCCCN6CCN(C)CC6)c(=O)c2c5c4-3)CC1
Second: COc1ccc(CCCc2c3[n+](cc4c(OC)c(OC)ccc24)CCc2cc4c(cc2-3)OCO4)cc1
The growth of the first is higher: 51.5% for the first, 36.6% for the second.

Compared with `c1ccc2oc(-c3cnc4nonc4n3)cc2c1`, `Cc1ccc(/C=C(\C#N)c2cc3ccccc3[nH]2)cc1` is lower in growth: 90.9% for the first, 22.8% for the second.

Going from `CC(C)(C)C(=O)/C=C/c1ccc([N+](=O)[O-])cc1` to `NC(=Nc1ccccc1)SCCCCSC(N)=Nc1ccccc1`, the growth rises from 75.2% to 79.5%.

In the case of `N#CC(C#N)C(C#N)C#N`, the growth is reported as 98.6%.

Work on `COc1ccc2cc(C(=O)N3CCC([C@@H](C)C(=O)NCc4ccc5c(c4)OCO5)CC3)[nH]c2c1` yielded a growth of 91% [50 µM].
